Laboratory results as given in PubChem BioAssay (Tox21).
Inconclusive results are not listed. Calls of active or inactive are those of the source. Unless noted, calls follow the shape of the dose curve; as a rule, active = well fitted curve in the direction sought with a large enough effect in the repeat runs; inconclusive = weak or mixed curves; inactive = no such curve, though single readings can be large; an effect the other way counts as inactive or inconclusive.

Legend:
[1] = qHTS assay to identify small molecule agonists of the estrogen related receptor signaling pathway with the pleiotropic PPARgamma coactivator (PGC) (AID 1224823)
How it was run: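 Cell-based luciferase assay in the NTP-supplied PGC/ERR line, 2,000 cells/well; 18 h compound exposure at 37 C, luminescence after One-Glo.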

[2] = qHTS assay to identify small molecule antagonists of the estrogen related receptor (ERR) signaling pathway from Tox21 library - cell viability counter screen (AID 1224834); also: nearly all actives have a fitted effect of over 30% in size
How it was run: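 ERR reporter cells were plated 6 h before compound addition, then exposed to test compounds in DMSO for 17.5 h at 37 C. Viability was read as CellTiter-Fluor fluorescence after a 30-minute incubation at 37 C.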

[3] = molecular target: Luciferin 4-monooxygenase (Photinus pyralis) (UniProt P08659); assay: qHTS assay to identify small molecule inhibitors of firefly luciferase (AID 1224835); also: nearly all actives have a fitted effect of over 25% in size
Sequence of Luciferin 4-monooxygenase (Photinus pyralis) (P08659 whole entry, looked up): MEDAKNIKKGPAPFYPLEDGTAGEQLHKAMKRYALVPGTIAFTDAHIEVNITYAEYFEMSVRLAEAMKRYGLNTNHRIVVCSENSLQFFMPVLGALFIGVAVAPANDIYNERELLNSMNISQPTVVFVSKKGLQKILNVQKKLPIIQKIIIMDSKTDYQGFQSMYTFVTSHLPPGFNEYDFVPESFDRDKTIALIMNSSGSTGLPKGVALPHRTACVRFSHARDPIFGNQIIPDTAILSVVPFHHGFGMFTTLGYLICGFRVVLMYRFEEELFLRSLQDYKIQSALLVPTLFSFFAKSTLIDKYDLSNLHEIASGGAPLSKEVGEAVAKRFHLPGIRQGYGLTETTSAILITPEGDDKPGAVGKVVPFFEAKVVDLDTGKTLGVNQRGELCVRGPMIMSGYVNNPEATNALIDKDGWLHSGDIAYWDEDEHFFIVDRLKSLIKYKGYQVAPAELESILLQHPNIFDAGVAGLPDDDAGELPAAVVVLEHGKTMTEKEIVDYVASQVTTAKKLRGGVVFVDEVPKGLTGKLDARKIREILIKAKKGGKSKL
How it was run: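 Quantitative HTS format; KM concentrations of both substrates. Purified P. pyralis FLuc activity quantified from luminescence images.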

[4] = qHTS assay to identify small molecule agonists of the constitutive androstane receptor (CAR) signaling pathway - cell viability counter screen (AID 1224836); also: nearly all actives have a fitted effect of over 45% in size
How it was run: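 Viability read-out: CellTiter-Fluor fluorescence after 23 h compound exposure at 37 C/5% CO2 in double-stable HepG2-CYP2B6-hCAR cells, with PK11195 present at 0.75 uM final; compounds tested in 15-point titration.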

[5] = qHTS assay to identify small molecule antagonists of the constitutive androstane receptor (CAR) signaling pathway - cell viability counter screen (AID 1224837); also: nearly all actives have a fitted effect of over 45% in size
How it was run: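 HepG2 cells stably expressing hCAR and a CYP2B6-2.2kb reporter were plated and pre-incubated 4 hr at 37 C/5% CO2, then given compounds at 15 concentrations plus 50 nM CITCO (final). After 23 hr, viability was read by CellTiter-Fluor fluorescence.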

[6] = molecular target: Nuclear receptor subfamily 1 group I member 3 (Homo sapiens) (UniProt Q14994); assay: qHTS assay to identify small molecule antagonists of the constitutive androstane receptor (CAR) signaling pathway (AID 1224838); also: nearly all actives have a fitted effect of over 40% in size
Sequence of Nuclear receptor subfamily 1 group I member 3 (Homo sapiens) (Q14994 whole entry, looked up): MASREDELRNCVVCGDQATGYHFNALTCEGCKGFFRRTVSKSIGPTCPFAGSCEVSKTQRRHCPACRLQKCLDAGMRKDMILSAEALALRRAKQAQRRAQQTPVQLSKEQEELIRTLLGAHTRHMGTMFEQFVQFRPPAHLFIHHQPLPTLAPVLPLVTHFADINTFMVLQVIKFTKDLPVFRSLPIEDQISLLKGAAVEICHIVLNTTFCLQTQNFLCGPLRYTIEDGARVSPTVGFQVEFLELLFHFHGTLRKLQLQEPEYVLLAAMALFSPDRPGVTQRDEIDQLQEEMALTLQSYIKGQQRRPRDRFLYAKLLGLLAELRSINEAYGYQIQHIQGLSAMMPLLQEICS
How it was run: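 HepG2 cells stably co-transfected with hCAR and a CYP2B6-2.2kb luciferase reporter were seeded 4 h before compound addition at 15 concentrations. Cells were stimulated with 50 nM CITCO (final) for 24 h at 37 C; luciferase luminescence was then read.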

[7] = molecular target: Nuclear receptor subfamily 1 group I member 3 (Homo sapiens) (UniProt Q14994); assay: qHTS assay to identify small molecule agonists of the constitutive androstane receptor (CAR) signaling pathway (AID 1224839);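 also: HepG2 cells stably carrying human CAR and a CYP2B6 luciferase reporter; nearly all actives have a fitted effect of over 15% in size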
How it was run: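 Luminescence read-out (ONE-Glo, 30 min, room temperature) from double-stable HepG2-CYP2B6-hCAR cells exposed 24 h to 15-point compound series in presence of 0.75 uM PK11195 final.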

[8] = qHTS assay to identify small molecule antagonists of the estrogen related receptor signaling pathway with the pleiotropic PPARgamma coactivator (PGC) from Tox21 10K library - cell viability counter screen (AID 1224840; active = well fitted cell-killing curve with a large enough effect in the repeat runs, not every such curve was filed as active; also: nearly all actives have a fitted effect of over 40% in size)
How it was run: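 PGC/ERR cells were seeded at 2,000 cells/well and left 6 hours at 37 C/5% CO2 before pin-tool addition of compounds in DMSO. After 17.5 hours at 37 C, CellTiter-Fluor was added and fluorescence read 30 minutes later.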

[9] = qHTS assay to identify small molecule antagonists of the estrogen related receptor signaling pathway with the pleiotropic PPARgamma coactivator (PGC) from Tox21 10K library (AID 1224841; call rule not given here; also: actives are mostly falling curves and most rising ones were filed inactive; nearly all actives have a fitted effect of over 50% in size)
How it was run: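 PGC/ERR reporter cells were seeded at 2,000 cells/well and held 6 hours at 37 C/5% CO2 before pin-tool addition of compounds in DMSO. After 18 hours at 37 C, One-Glo was added and luminescence read after 30 minutes at room temperature.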

[10] = qHTS assay to identify small molecule agonists of the estrogen related receptor signaling pathway with the pleiotropic PPARgamma coactivator (PGC) from Tox21 10K library (AID 1224842); also: nearly all actives have a fitted effect of over 15% in size
How it was run: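 PGC/ERR reporter cells (NTP line) were seeded 2,000 per well, rested 6 h at 37 C/5% CO2, then pin-dosed with compounds in DMSO for 18 h at 37 C; luciferase read by One-Glo luminescence after 30 min at room temperature.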

[11] = molecular target: Thyrotropin receptor (Homo sapiens) (UniProt P16473); assay: qHTS assay to identify small molecule agonists of the thyroid stimulating hormone receptor (TSHR) signaling pathway (AID 1224843; calls by dose curve; also: nearly all actives have a fitted effect of over 45% in size)
Sequence of Thyrotropin receptor (Homo sapiens) (P16473 whole entry, looked up): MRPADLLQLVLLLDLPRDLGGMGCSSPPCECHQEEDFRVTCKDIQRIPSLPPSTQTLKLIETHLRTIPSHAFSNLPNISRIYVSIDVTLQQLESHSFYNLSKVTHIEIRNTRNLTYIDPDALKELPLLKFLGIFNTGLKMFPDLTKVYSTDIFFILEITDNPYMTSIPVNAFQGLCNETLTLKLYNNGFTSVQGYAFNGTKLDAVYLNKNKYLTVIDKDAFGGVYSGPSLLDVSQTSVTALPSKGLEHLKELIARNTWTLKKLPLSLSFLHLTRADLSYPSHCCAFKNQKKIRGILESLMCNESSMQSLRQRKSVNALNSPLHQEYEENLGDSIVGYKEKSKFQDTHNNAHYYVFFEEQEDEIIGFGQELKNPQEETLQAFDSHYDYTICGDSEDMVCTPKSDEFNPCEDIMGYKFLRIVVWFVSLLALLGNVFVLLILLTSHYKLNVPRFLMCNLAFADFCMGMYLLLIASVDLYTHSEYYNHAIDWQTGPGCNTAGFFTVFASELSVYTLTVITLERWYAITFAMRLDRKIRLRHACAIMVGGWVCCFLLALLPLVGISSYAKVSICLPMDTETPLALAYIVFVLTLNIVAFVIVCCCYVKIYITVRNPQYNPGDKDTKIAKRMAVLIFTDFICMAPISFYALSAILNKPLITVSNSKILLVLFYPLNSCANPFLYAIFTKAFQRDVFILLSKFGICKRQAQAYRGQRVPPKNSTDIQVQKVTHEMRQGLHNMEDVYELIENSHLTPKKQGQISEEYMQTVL
How it was run: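 TSHR-expressing HEK293 cells (800 per well) were exposed to compounds for 30 min at room temperature. cAMP was then detected by HTRF competition with cAMP-d2 and anti-cAMP cryptate, read after 1 h at room temperature. Fifteen concentrations, triplicate.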

[12] = qHTS assay to identify small molecule agonists of the hypoxia (HIF-1) signaling pathway - cell viability counter screen (AID 1224844; calls by dose curve; also: nearly all actives have a fitted effect of over 50% in size)
How it was run: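 HRE-bla ME-180 cells in medium with 0.5% dialyzed FBS were preincubated 5 hrs at 37C, exposed to compounds for 17 hrs, then viability was read as CellTiter-Glo luminescence after 30 min at room temperature, in the reporter wells.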

[13] = qHTS assay to identify small molecule agonists of H2AX (AID 1224845; active = well fitted activation curve with a large enough effect in the signal ratio in the repeat runs, not every such curve was filed as active; the % refers to the signal ratio)
How it was run: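 Wild-type CHO-K1 cells plated overnight, then exposed 3 hr at 37C to compounds at 15 concentrations (0.76% DMSO). Lysed, then HTRF anti-pH2AX(S139)-cryptate/anti-H2AX-d2 detection after 24 hr at room temperature; emissions 665 and 620 nm.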

[14] = qHTS assay to identify small molecule agonists of the hypoxia (HIF-1) signaling pathway (AID 1224846; active = well fitted activation curve with a large enough effect in the signal ratio in the repeat runs, not every such curve was filed as active; the % refers to the signal ratio)
How it was run: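 HRE-bla ME-180 cells (beta-lactamase reporter under hypoxia response element) were plated at 2,000 cells/well in medium with 0.5% dialyzed FBS, rested 5 hrs, then given compounds in DMSO for 17 hrs at 37C, 5% CO2. Reporter induction was read with CCF4-AM FRET substrate.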

[15] = qHTS assay to identify small molecule agonists of H2AX - cell viability counter screen (AID 1224847; calls by dose curve; also: top concentration of the series differs between compounds; nearly all actives have a fitted effect of over 30% in size)
How it was run: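 CHO-K1 wt, 1000 cells/well, o/n 37C; cpds 15 conc, 3 h 37C, 0.76% DMSO; CellTiter-Glo, 30 min RT, luminescence.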

[16] = qHTS assay to identify small molecule antagonists of the estrogen related receptor (ERR) signaling pathway from Tox21 library (AID 1224848); also: nearly all actives have a fitted effect of over 50% in size
How it was run: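 Cells: ERR line, 2,000/well; 6 h preincubation 37 C/5% CO2. Cpd in DMSO via pin tool; 18 h, 37 C. ONE-Glo, 30 min RT, luminescence.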

[17] = qHTS assay to identify small molecule agonists of the estrogen related receptor (ERR) signaling pathway from Tox21 library (AID 1224849; calls by dose curve; also: nearly all actives have a fitted effect of over 15% in size); settings: ERR reporter cell line, ONE-Glo luciferase, 18 h; at 92.4 µM (top of the series) unless noted
How it was run: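 ERR reporter cell line (NTP) seeded, rested 6 h at 37 C/5% CO2, then pinned with Tox21 compounds in DMSO. After 18 h at 37 C, ONE-Glo luciferase luminescence was read following 30 min at room temperature.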

[18] = qHTS RealTime-Glo MT Cell Viability Assay in HepG2 cells - 24 hour (AID 1224867); also: nearly all actives have a fitted effect of over 50% in size
How it was run: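 HepG2 suspension premixed with RealTime-Glo reagents is plated at 600 cells per well and left 5 h at 37 C/5% CO2. Compounds in DMSO then go in, and bioluminescence reflecting viable cell number is recorded over 40 h.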

[19] = qHTS RealTime-Glo MT Cell Viability Assay in HEK293 cells - 32 hour (AID 1224868)
How it was run: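 Reads taken at 0, 8, 16, 24, 32 and 40 h from the same wells. HEK293 cells (600/well) carried RealTime-Glo reagents from seeding, with compound added after a 5 h settle at 37 C.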

[20] = A CellTox Green Cytotoxicity Assay to monitor cytotoxicity in HEK293 cells - 0 hour (AID 1224869); also: nearly all actives have a fitted effect of over 50% in size
How it was run: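 HEK293 cells premixed with CellTox Green dye were seeded at 600 cells/well and left 5 h at 37 C/5% CO2 before pin transfer of 23 nL compound in DMSO. Fluorescence from dye bound to dead-cell DNA was read during 40 h treatment.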
% is scaled to controls: 0 for no effect and ±100 for the full control effect.

Cc1ccc(S(=O)(=O)N[C@@H](CCCCN)C(=O)CCl)cc1
inactive: outcome [1] | Potency [2] | Potency [3] | Potency [4] | Potency [5] | Potency [6] | Potency [7] | Potency [8] | Potency [9] | Potency [10] | Potency [11] | Potency [12] | outcome [13] | outcome [14] | Potency [15] | Potency [16] | activity change, positive = activation [17] 0.318% [at 42.5 µM] | Potency [18] | Potency [19] | outcome [20]

CCC(C)(C#N)N=NC(C)(C#N)CC (centres undefined)
inactive: Potency [2] | Potency [3] | Potency [4] | Potency [5] | Potency [6] | Potency [7] | Potency [8] | Potency [9] | Potency [10] | Potency [11] | Potency [12] | outcome [13] | Potency [15] | Potency [16] | activity change, positive = activation [17] 3.15% | Potency [18] | Potency [19] | outcome [20]

CCCCS(=O)(=O)Cl
inactive: Potency [2] | Potency [3] | Potency [4] | Potency [5] | Potency [6] | Potency [7] | Potency [8] | Potency [9] | Potency [10] | Potency [11] | Potency [12] | outcome [13] | outcome [14] | Potency [16] | activity change, positive = activation [17] -4.82% | Potency [18] | outcome [20]

COc1ccccc1OC
inactive: Potency [2] | Potency [3] | Potency [4] | Potency [5] | Potency [6] | Potency [7] | Potency [8] | Potency [9] | Potency [10] | Potency [11] | Potency [12] | outcome [13] | outcome [14] | Potency [15] | Potency [16] | activity change, positive = activation [17] 2.11% | Potency [18] | outcome [20]

CCCC(C)(COC(N)=O)COC(N)=O
inactive: Potency [2] | Potency [3] | Potency [4] | Potency [5] | Potency [6] | Potency [7] | Potency [8] | Potency [9] | Potency [10] | Potency [11] | Potency [12] | outcome [13] | outcome [14] | Potency [15] | Potency [16] | activity change, positive = activation [17] 0.442% | Potency [18] | Potency [19] | outcome [20]

CC[C@@H](CO)NC(=O)[C@@H]1C=C2c3cccc4[nH]cc(c34)C[C@H]2N(C)C1
inactive: outcome [1] | Potency [2] | Potency [3] | Potency [4] | Potency [5] | Potency [8] | Potency [9] | Potency [10] | Potency [11] | Potency [12] | outcome [13] | outcome [14] | Potency [16] | activity change, positive = activation [17] -0.565% [at 42.5 µM] | Potency [18] | Potency [19] | outcome [20]
